The results in this text go back to PubChem BioAssay (NCI).

The nature of assay [1]: NCI Yeast Anticancer Drug Screen. Data for the rad50 strain (AID 155).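 Note: 0% = growth of vehicle-only cultures of the same strain.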 To be noted: S. cerevisiae rad50 strain growth inhibition; at 50.0 µM; stronger effect = higher value. The gist of the method:
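Growth of the mutant yeast was measured after compound exposure and referenced to vehicle-treated cultures.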

A short description of assay [2]: NCI Yeast Anticancer Drug Screen. Data for the mec2-1 strain (AID 157). The settings on record: S. cerevisiae mec2-1 strain, at 50.0 µM, stronger effect = higher value. The gist of the method:
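mec2-1 yeast strain, carrying an alteration in DNA damage repair or cell cycle control, was exposed to compounds; growth inhibition was measured relative to vehicle-treated controls.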

Assay [3] in a line: NCI Yeast Anticancer Drug Screen. Data for the sgs1 mgt1 strain (AID 161).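 Note: 0% = growth of cultures given vehicle only.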 To be noted: S. cerevisiae sgs1 mgt1 strain, at 50.0 µM, stronger effect = higher value. The gist of the method:
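This yeast growth screen uses a strain with defined DNA-repair lesions; compound-treated growth is compared with vehicle-treated growth.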

Assay [4] is described as follows: NCI Yeast Anticancer Drug Screen. Data for the cln2 rad14 strain (AID 165).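 Note: 0% = growth equal to vehicle treated cultures.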 The settings on record: S. cerevisiae cln2 rad14 strain, at 50.0 µM, stronger effect = higher value. The gist of the method:
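Yeast carrying cln2 and rad14 alterations (cell cycle control and DNA damage repair) were exposed to compounds. Growth inhibition was measured against vehicle-treated controls.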

A short description of assay [5]: NCI Yeast Anticancer Drug Screen. Data for the bub3 strain (AID 167). To be noted: S. cerevisiae bub3 mutant strain, at 50.0 µM, stronger effect = higher value. The essentials:
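Whole-cell yeast assay. The mutant strain was incubated with compounds, and growth inhibition was determined by comparison with vehicle-treated cells.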

The nature of assay [6]: NCI Yeast Anticancer Drug Screen. Data for the mlh1 rad18 strain (AID 175). The settings on record: S. cerevisiae mlh1 rad18 strain growth inhibition; at 50.0 µM; stronger effect = higher value. The gist of the method: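 Growth inhibition of the yeast strain was measured after compound exposure and expressed relative to vehicle-treated controls. The strain carries defined defects in DNA damage repair.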

Molecules are shown by their SMILES. This is part of a sample that, as a whole, favours compounds with a hit. Of some 79,000 tested, about 15% had one in any assay. Unmarked numbers belong to inactive results. The source made the active and inactive calls. Cut-off read from the data, not from the text of the source: active = growth inhibition above about 70%; inactive = the rest.

Turning to `CC(CN1c2ccccc2Sc2ccccc21)N(C)CCO` (stereo not given), the growth inhibition in assay [1] is 3%; in assay [2], -24.7%; in assay [3], -4.05%; in assay [4], -1.6%; in assay [5], -4.3%; in assay [6], -0.9%.

With `CCC(=O)Nc1cc(Cl)ccc1Cl`, the growth inhibition in assay [1] was 34.2%; in assay [2], 11.8%; in assay [3], 10.4%; in assay [4], 10.2%; in assay [5] it was -8.9%; in assay [6], 11.2%.

As to `CC(=O)CC(C)(C)NC(=S)Nc1ccc(O)cc1`, the growth inhibition in assay [1] was 99.7% (active); in assay [2] it was 99.5% (active); in assay [3] it was 99.8% (active); in assay [4], 98.8% (active); in assay [5] it was 99.8% (active); in assay [6] it was 99.8% (active).

On to `CC(Br)C(=O)c1ccc2ncccc2c1` (stereo not given), for which the growth inhibition in assay [1] is 5.15%; in assay [2], -24.8%; in assay [3], -7.6%; in assay [4], -1.45%; in assay [5] it was 12.8%; in assay [6], 12.8%.

With `Cc1ccc(SCC(CF)OCn2cc(F)c(=O)[nH]c2=O)cc1` (stereo not given), the growth inhibition was -7.85% in assay [1]; -13% in assay [2]; -12.2% in assay [3]; -22.2% in assay [4]; 1.95% in assay [5]; -8.05% in assay [6].

On to `NOCc1nnc(Nc2ccccc2)s1`, for which the growth inhibition is 7.25% in assay [1]; 3.8% in assay [2]; 5.8% in assay [3]; 19.3% in assay [4]; -4.4% in assay [5]; 5.55% in assay [6].

Consider `O=C1OCC(O)=C1C(c1ccc(Cl)cc1)c1cc2c(cc1O)OCO2` (stereo not given), for which the growth inhibition in assay [1] was -19.9%; in assay [2], -16.7%; in assay [3] it was -28.1%; in assay [4], -16.3%; in assay [5], 0.05%; in assay [6], -37.5%.

Turning to `CC(C)CC(N)C(=O)NC(Cc1cc2ccccc2[nH]1)C(=O)O` (stereo not given), the growth inhibition in assay [1] was 2.4%; in assay [2] it was -6.25%; in assay [3], 7.3%; in assay [4], -17.9%; in assay [5], 5.2%; in assay [6], -0.4%.

In the case of `Cc1ccccc1-n1c(C)nc2cc(NC(N)=S)ccc2c1=O`, the growth inhibition was -19.1% in assay [1]; -3.05% in assay [2]; 0% in assay [3]; -24.5% in assay [4]; -5.9% in assay [5]; -17.7% in assay [6].

As for `CC1OC(OC2CCc3c(O)c4c(c(O)c3C2)C(=O)c2ccccc2C4=O)CC(N)C1O` (stereo not given), the growth inhibition is 5.25% in assay [1]; 8.9% in assay [2]; 5.85% in assay [3]; 14.8% in assay [4]; -1.85% in assay [5]; -2.15% in assay [6].

`CCOC(=O)Nc1ccc(C2SCCN2C(=O)Nc2ccc(Cl)cc2)cc1` (stereo not given): the growth inhibition in assay [1] was -9.5%; in assay [2] it was -14.3%; in assay [3] it was -9.45%; in assay [4] it was -5.65%; in assay [5] it was -7.7%; in assay [6], -11.3%.

With `CCOC(CCl)(NC(C)=O)C(=O)OC` (stereo not given), the growth inhibition in assay [1] is -0.5%; in assay [2], -9.7%; in assay [3] it was -9.55%; in assay [4] it was -8.75%; in assay [5] it was 4.3%; in assay [6], -8.1%.

For the compound `O=C(/C=C\c1ccco1)NC(=O)NC(=O)N1CCCCC1`, the growth inhibition in assay [1] was -0.7%; in assay [2] it was -22.3%; in assay [3], -2.05%; in assay [4], -16.4%; in assay [5], -9.15%; in assay [6], 4.7%.

On to `COc1ccc2cc(C(=O)O)ccc2c1OC`, for which the growth inhibition in assay [1] is 1.05%; in assay [2], 1.7%; in assay [3] it was 27%; in assay [4], 25.1%; in assay [5], -6.3%; in assay [6], -3.85%.

For `C/C(=C\c1ccccc1)c1ccccc1`, the growth inhibition in assay [1] is -47.8%; in assay [2], 1.9%; in assay [3] it was -3.75%; in assay [4] it was -30.4%; in assay [5], 2.1%; in assay [6], 8.45%.

On to `CSc1ncnc2ncn(C)c12`, for which the growth inhibition in assay [1] was 11.9%; in assay [2] it was -2.6%; in assay [3], 4.4%; in assay [4], -9.95%; in assay [5], 3.25%; in assay [6] it was 1.75%.

On to `O=C(/C=C/c1ccccc1)CCc1c(O)c2ccccc2oc1=O`, for which the growth inhibition in assay [1] was 9.05%; in assay [2], -5.3%; in assay [3] it was 0.45%; in assay [4], 31.1%; in assay [5], 1.85%; in assay [6] it was 28.8%.

Regarding `CCOc1ccc(NC(=O)CC2SC(=Nc3ccc(C)cc3C)NC2=O)cc1` (stereo not given), the growth inhibition was 12.6% in assay [1]; 24.5% in assay [2]; 33.3% in assay [3]; 44.3% in assay [4]; 39.4% in assay [5]; 28.8% in assay [6].

Consider `CCNC(=S)NCCc1c[nH]c2ccccc12`, for which the growth inhibition in assay [1] was -57%; in assay [2] it was -3.55%; in assay [3] it was -7.75%; in assay [4], -0.4%; in assay [5] it was 2.55%; in assay [6] it was -36.6%.

Regarding `O=C(O)COc1ccc(C(=O)/C(SS/C(C(=O)c2ccc(OCC(=O)O)c(Cl)c2Cl)=C2\C=C(c3ccc(F)cc3)SS2)=C2/C=C(c3ccc(F)cc3)SS2)c(Cl)c1Cl`, the growth inhibition is -35% in assay [1]; -28.4% in assay [2]; -14.2% in assay [3]; 1.8% in assay [4]; -22.3% in assay [5]; 83.7% (active) in assay [6].
